In article PMC11006913 one finds binding signal data, which are given here for eleven sequences.

Holding throughout (assay): PBM; 200 nM protein, PBS
What all share (settings): dsDNA, one strand shown

For experiment [1], the target named is HESX1 (Homo sapiens, UniProt Q9UBX0 95-180, R165K).
For experiment [2], the target named is HESX1 (Homo sapiens, UniProt Q9UBX0 95-180).
For experiment [3], the target named is PROP1 (Homo sapiens, UniProt O75360 56-141).
Experiment [4] has as its target HESX1 (Homo sapiens, UniProt Q9UBX0 95-180, R109Q).
In experiment [5] the target is PROP1 (Homo sapiens, UniProt O75360 56-141, R99H).
Experiment [6] deals with HESX1 (Homo sapiens, UniProt Q9UBX0 95-180, P111T).
Experiment [7] has as its target PROP1 (Homo sapiens, UniProt O75360 56-141, F88S).
Experiment [8] addresses HESX1 (Homo sapiens, UniProt Q9UBX0 95-180, F115L).
Experiment [9] deals with ALX3 (Homo sapiens, UniProt O95076 139-225, N203Q).
For experiment [10], the target named is ALX3 (Homo sapiens, UniProt O95076 139-225).
The target of experiment [11] is ALX3 (Homo sapiens, UniProt O95076 139-225, L168Q).
Experiment [12] concerns the target ALX3 (Homo sapiens, UniProt O95076 139-225, L168V).
Experiment [13] has as its target ALX3 (Homo sapiens, UniProt O95076 139-225, N203S).
In experiment [14] the target is VAX1 (Homo sapiens, UniProt Q5SQQ9 86-172).
Experiment [15] addresses VAX1 (Homo sapiens, UniProt Q5SQQ9 86-172, T142I).
For experiment [16], the target named is VAX1 (Homo sapiens, UniProt Q5SQQ9 86-172, K157R).
Sequence of VAX1 (Homo sapiens, UniProt Q5SQQ9 86-172, K157R) (Q5SQQ9 86-172 K157R): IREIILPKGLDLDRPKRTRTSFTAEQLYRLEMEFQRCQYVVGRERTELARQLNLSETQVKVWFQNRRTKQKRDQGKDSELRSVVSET

Sequence of HESX1 (Homo sapiens, UniProt Q9UBX0 95-180, P111T) (Q9UBX0 95-180 P111T): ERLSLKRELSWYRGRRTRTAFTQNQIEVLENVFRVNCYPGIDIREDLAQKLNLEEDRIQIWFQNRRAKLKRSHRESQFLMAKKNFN
Sequence of HESX1 (Homo sapiens, UniProt Q9UBX0 95-180) (Q9UBX0 95-180): as the sequence (Q9UBX0 95-180 P111T) above, with T17P counted along it
Sequence of PROP1 (Homo sapiens, UniProt O75360 56-141, F88S) (O75360 56-141 F88S): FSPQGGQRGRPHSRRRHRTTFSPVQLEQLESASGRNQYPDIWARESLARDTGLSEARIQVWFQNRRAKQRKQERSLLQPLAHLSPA
Sequence of HESX1 (Homo sapiens, UniProt Q9UBX0 95-180, R109Q) (Q9UBX0 95-180 R109Q): as the sequence (Q9UBX0 95-180 P111T) above, with R15Q, T17P counted along it
Sequence of HESX1 (Homo sapiens, UniProt Q9UBX0 95-180, R165K) (Q9UBX0 95-180 R165K): as the sequence (Q9UBX0 95-180 P111T) above, with T17P, R71K counted along it
Sequence of HESX1 (Homo sapiens, UniProt Q9UBX0 95-180, F115L) (Q9UBX0 95-180 F115L): as the sequence (Q9UBX0 95-180 P111T) above, with T17P, F21L counted along it
Sequence of PROP1 (Homo sapiens, UniProt O75360 56-141, R99H) (O75360 56-141 R99H): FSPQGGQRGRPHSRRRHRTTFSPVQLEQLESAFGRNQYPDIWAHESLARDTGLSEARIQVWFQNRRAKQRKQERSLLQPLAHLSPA
Sequence of PROP1 (Homo sapiens, UniProt O75360 56-141) (O75360 56-141): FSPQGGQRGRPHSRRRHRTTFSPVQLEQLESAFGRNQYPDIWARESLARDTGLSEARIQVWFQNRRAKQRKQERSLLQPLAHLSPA
Sequence of VAX1 (Homo sapiens, UniProt Q5SQQ9 86-172) (Q5SQQ9 86-172): as the sequence (Q5SQQ9 86-172 K157R) above, with R72K counted along it
Sequence of VAX1 (Homo sapiens, UniProt Q5SQQ9 86-172, T142I) (Q5SQQ9 86-172 T142I): as the sequence (Q5SQQ9 86-172 K157R) above, with T57I, R72K counted along it
Sequence of ALX3 (Homo sapiens, UniProt O95076 139-225, N203Q) (O95076 139-225 N203Q): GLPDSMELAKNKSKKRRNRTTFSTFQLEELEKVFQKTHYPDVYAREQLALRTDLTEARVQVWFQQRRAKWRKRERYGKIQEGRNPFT
Sequence of ALX3 (Homo sapiens, UniProt O95076 139-225) (O95076 139-225): as the sequence (O95076 139-225 N203Q) above, with Q65N counted along it
Sequence of ALX3 (Homo sapiens, UniProt O95076 139-225, N203S) (O95076 139-225 N203S): as the sequence (O95076 139-225 N203Q) above, with Q65S counted along it
Sequence of ALX3 (Homo sapiens, UniProt O95076 139-225, L168V) (O95076 139-225 L168V): as the sequence (O95076 139-225 N203Q) above, with L30V, Q65N counted along it
Sequence of ALX3 (Homo sapiens, UniProt O95076 139-225, L168Q) (O95076 139-225 L168Q): as the sequence (O95076 139-225 N203Q) above, with L30Q, Q65N counted along it

Consider AAATATTA, for which the binding signal with HESX1 [1] is 8.45 upbm affinity estimate (log intensity, higher = more binding, comparable within an allelic series); with HESX1 [2], 8.54 upbm affinity estimate (log intensity, higher = more binding, comparable within an allelic series).
As for CTTGGCGA, the binding signal with HESX1 [1] is 6.46 upbm affinity estimate (log intensity, higher = more binding, comparable within an allelic series); with HESX1 [2] it was 6.46 upbm affinity estimate (log intensity, higher = more binding, comparable within an allelic series); in the experiment with PROP1 [3], 6.63 upbm affinity estimate (log intensity, higher = more binding, comparable within an allelic series); with HESX1 [4] it was 6.48 upbm affinity estimate (log intensity, higher = more binding, comparable within an allelic series); in the experiment with PROP1 [5], 6.61 upbm affinity estimate (log intensity, higher = more binding, comparable within an allelic series); with HESX1 [6], 6.51 upbm affinity estimate (log intensity, higher = more binding, comparable within an allelic series). Besides, the binding signal with PROP1 [7] was 6.64 upbm affinity estimate (log intensity, higher = more binding, comparable within an allelic series); with HESX1 [8], 6.53 upbm affinity estimate (log intensity, higher = more binding, comparable within an allelic series).
For CGCCCAAG, the binding signal was 6.57 upbm affinity estimate (log intensity, higher = more binding, comparable within an allelic series) in the experiment with HESX1 [1]; 6.59 upbm affinity estimate (log intensity, higher = more binding, comparable within an allelic series) with HESX1 [2]; 7.75 upbm affinity estimate (log intensity, higher = more binding, comparable within an allelic series) with ALX3 [9]; 7.67 upbm affinity estimate (log intensity, higher = more binding, comparable within an allelic series) with ALX3 [10]; 6.54 upbm affinity estimate (log intensity, higher = more binding, comparable within an allelic series) with HESX1 [4]; 7.8 upbm affinity estimate (log intensity, higher = more binding, comparable within an allelic series) in the experiment with ALX3 [11]. For the same sequence, the binding signal was 6.5 upbm affinity estimate (log intensity, higher = more binding, comparable within an allelic series) with HESX1 [6]; 7.74 upbm affinity estimate (log intensity, higher = more binding, comparable within an allelic series) in the experiment with ALX3 [12]; 6.55 upbm affinity estimate (log intensity, higher = more binding, comparable within an allelic series) with HESX1 [8]; 7.78 upbm affinity estimate (log intensity, higher = more binding, comparable within an allelic series) in the experiment with ALX3 [13].
Turning to CCGAGTCG, the binding signal in the experiment with HESX1 [1] was 6.6 upbm affinity estimate (log intensity, higher = more binding, comparable within an allelic series); with HESX1 [2], 6.58 upbm affinity estimate (log intensity, higher = more binding, comparable within an allelic series); with HESX1 [4], 6.45 upbm affinity estimate (log intensity, higher = more binding, comparable within an allelic series); with HESX1 [6], 6.56 upbm affinity estimate (log intensity, higher = more binding, comparable within an allelic series); with HESX1 [8], 6.36 upbm affinity estimate (log intensity, higher = more binding, comparable within an allelic series).
For AGAGGAGC, the binding signal with HESX1 [1] was 6.5 upbm affinity estimate (log intensity, higher = more binding, comparable within an allelic series); with HESX1 [2], 6.51 upbm affinity estimate (log intensity, higher = more binding, comparable within an allelic series); with HESX1 [4], 6.44 upbm affinity estimate (log intensity, higher = more binding, comparable within an allelic series); with HESX1 [6], 6.47 upbm affinity estimate (log intensity, higher = more binding, comparable within an allelic series); with HESX1 [8] it was 6.59 upbm affinity estimate (log intensity, higher = more binding, comparable within an allelic series).
For GCGTGGCC, the binding signal with HESX1 [1] was 6.46 upbm affinity estimate (log intensity, higher = more binding, comparable within an allelic series); with HESX1 [2] it was 6.31 upbm affinity estimate (log intensity, higher = more binding, comparable within an allelic series); with HESX1 [4], 6.39 upbm affinity estimate (log intensity, higher = more binding, comparable within an allelic series); in the experiment with VAX1 [14], 7.21 upbm affinity estimate (log intensity, higher = more binding, comparable within an allelic series); in the experiment with HESX1 [6] it was 6.37 upbm affinity estimate (log intensity, higher = more binding, comparable within an allelic series); with HESX1 [8], 6.39 upbm affinity estimate (log intensity, higher = more binding, comparable within an allelic series). Further, the binding signal with VAX1 [15] was 7.36 upbm affinity estimate (log intensity, higher = more binding, comparable within an allelic series); with VAX1 [16], 6.97 upbm affinity estimate (log intensity, higher = more binding, comparable within an allelic series).
With ACAGCGCG, the binding signal with HESX1 [1] is 6.46 upbm affinity estimate (log intensity, higher = more binding, comparable within an allelic series); in the experiment with HESX1 [2] it was 6.41 upbm affinity estimate (log intensity, higher = more binding, comparable within an allelic series); in the experiment with HESX1 [4] it was 6.49 upbm affinity estimate (log intensity, higher = more binding, comparable within an allelic series); with VAX1 [14] it was 7.27 upbm affinity estimate (log intensity, higher = more binding, comparable within an allelic series); in the experiment with HESX1 [6] it was 6.48 upbm affinity estimate (log intensity, higher = more binding, comparable within an allelic series); with HESX1 [8] it was 6.44 upbm affinity estimate (log intensity, higher = more binding, comparable within an allelic series). Also, the binding signal in the experiment with VAX1 [15] is 7.28 upbm affinity estimate (log intensity, higher = more binding, comparable within an allelic series); with VAX1 [16], 7.22 upbm affinity estimate (log intensity, higher = more binding, comparable within an allelic series).
As for AGGAGCTG, the binding signal in the experiment with HESX1 [1] was 6.51 upbm affinity estimate (log intensity, higher = more binding, comparable within an allelic series); in the experiment with HESX1 [2], 6.45 upbm affinity estimate (log intensity, higher = more binding, comparable within an allelic series); with HESX1 [4] it was 6.4 upbm affinity estimate (log intensity, higher = more binding, comparable within an allelic series); with HESX1 [6], 6.4 upbm affinity estimate (log intensity, higher = more binding, comparable within an allelic series); in the experiment with HESX1 [8] it was 6.28 upbm affinity estimate (log intensity, higher = more binding, comparable within an allelic series).
On to ATTAGCGA, for which the binding signal in the experiment with HESX1 [1] was 9.89 upbm affinity estimate (log intensity, higher = more binding, comparable within an allelic series); with HESX1 [2], 10.1 upbm affinity estimate (log intensity, higher = more binding, comparable within an allelic series); with PROP1 [3], 10.2 upbm affinity estimate (log intensity, higher = more binding, comparable within an allelic series); with PROP1 [5] it was 9.94 upbm affinity estimate (log intensity, higher = more binding, comparable within an allelic series); with HESX1 [6], 8.88 upbm affinity estimate (log intensity, higher = more binding, comparable within an allelic series); with PROP1 [7], 7.4 upbm affinity estimate (log intensity, higher = more binding, comparable within an allelic series).
On to CCGGCCGA, for which the binding signal with HESX1 [1] is 6.49 upbm affinity estimate (log intensity, higher = more binding, comparable within an allelic series); in the experiment with HESX1 [2], 6.45 upbm affinity estimate (log intensity, higher = more binding, comparable within an allelic series); with PROP1 [3], 6.73 upbm affinity estimate (log intensity, higher = more binding, comparable within an allelic series); with HESX1 [4] it was 6.51 upbm affinity estimate (log intensity, higher = more binding, comparable within an allelic series); with PROP1 [5], 6.72 upbm affinity estimate (log intensity, higher = more binding, comparable within an allelic series); with HESX1 [6], 6.49 upbm affinity estimate (log intensity, higher = more binding, comparable within an allelic series). Further, the binding signal in the experiment with PROP1 [7] is 6.59 upbm affinity estimate (log intensity, higher = more binding, comparable within an allelic series); with HESX1 [8], 6.54 upbm affinity estimate (log intensity, higher = more binding, comparable within an allelic series).
As for ATTGATTC, the binding signal is 7.97 upbm affinity estimate (log intensity, higher = more binding, comparable within an allelic series) in the experiment with HESX1 [1]; 8.12 upbm affinity estimate (log intensity, higher = more binding, comparable within an allelic series) with HESX1 [2]; 7.41 upbm affinity estimate (log intensity, higher = more binding, comparable within an allelic series) with HESX1 [4]; 7.74 upbm affinity estimate (log intensity, higher = more binding, comparable within an allelic series) with HESX1 [6].
